Activity calls are given as the source filed them. How the source made its calls: active means hit-call score of the fitted dose curve at least 0.9, where 1 is the maximum; inactive means score below 0.9.
Read-out: Monocyte Chemoattractant Protein-1 (MCP1), CCL2 (gene 6347)
Assay: BSK_3C_MCP1: BioMAP Diversity Plus: 3C Assay for Monocyte Chemoattractant Protein-1 (MCP1) Biomarker Activity (AID 2283017)
Conditions: primary human endothelial cells (HUVEC); actives raise or lower the signal
Experimental: BSK_3C is a cell-based, multiplexed-readout assay that uses umbilical vein endothelium, a human vascular primary cell, with measurements taken at 24 hours after chemical dosing in a 96-well plate.BSK_3C_MCP1 is an assay component measured in the BSK_3C assay. It measures MCP-1 antibody related to regulation of gene expression using ELISA technology.Data from the assay component BSK_3C_MCP1 was analyzed into 1 assay endpoint. This assay endpoint, BSK_3C_MCP1, was analyzed with bidirectional fitting relative to DMSO as the negative control and baseline of activity. Using a type of binding reporter, gain or loss-of-signal activity can be used to understand changes in the signaling as they relate to the gene CCL2. Furthermore, this assay endpoint can be referred to as a primary readout, because this assay has produced multiple assay endpoints where this one serves a signaling function. To generalize the intended target to other relatable targets, this assay endpoint is annotated to the cytokine intended target family, where the subfamily is chemotactic factor.
The levels of cell surface (or secreted, indicated by the prefix "s") biomarker endpoints were measured by ELISA. Overt cytotoxicity to cells in confluent adherent cultures (all systems other than the BT system) was assessed by measuring total protein levels using sulforhodamine B (SRB) staining in parallel cultures at the time of biomarker measurements, indicated as SRB endpoints. For proliferation assays for adherent cell types, individual cell types are cultured at sub-confluence and relative cell numbers quantified by SRB staining at time points optimized for each system (48 h: 3C and CASM3C systems; 72 h: BT and HDF3CGF systems; 96 h: SAg system). SRB was performed by staining cells with 0.1% SRB after fixation with 10% TCA and reading wells at 560 nm.Viability and proliferation of PBMC (T cells) was quantified by Alamar Blue reduction for the SAg and BT systems. For PBMC viability (referred to as PBMC Cytotoxicity within the assay endpoint names), cells were plated (75,000/well in a 96-well plate) and then chemical samples added for 1 h before addition of activators, SEB and TSST-1 (20 ng/mL final concentration each). Cells were incubated for 90 h. Then, Alamar Blue (20 uL/well) (Invitrogen, Cat DAL1100) was added for 6 h, and the plates were read with a fluorescence microplate reader at 546/580 nm (excitation/emission). For PBMC proliferation, cells were plated and activated as above but incubated for only 16 h prior to addition of Alamar Blue. Plates were read after 6 h.

Compound | outcome | AC50
CC(C)(COCC1CO1)COCC1CO1 (stereo not given) | inactive | –
Cc1ccc(OP(=O)(Oc2ccc(C)cc2C)Oc2ccc(C)cc2C)c(C)c1 | – | 20 µM (active)
Cc1ccccc1OP(=O)(Oc1ccccc1)Oc1ccccc1 | – | 31 µM (active)
NC(=O)CCl | inactive | –
Cc1ccc2nc3sc(=O)sc3nc2c1 | – | 7.34 µM (active)
C[C@]12CC[C@@H](O)C[C@@H]1CC[C@@H]1[C@@H]2CC[C@]2(C)C(=O)CC[C@@H]12 | inactive | –
CCOP(=O)(OCC)OC(=CCl)c1ccc(Cl)cc1Cl | – | 35.4 µM (active)
Cc1cccc(OP(=O)(Oc2cccc(C)c2)Oc2cccc(C)c2)c1 | inactive | –
CCOP(=S)(OCC)SCS(=O)(=O)C(C)(C)C | inactive | –
c1ccc2sc(SNC3CCCCC3)nc2c1 | inactive | –
OCCCCO | inactive | –
CCCCCCCCCCCCc1cccc(S(=O)(=O)O)c1 | inactive | –
O=C(Cc1ccccc1)OCCc1ccccc1 | inactive | –
O=C(O)C1(c2ccc3c(c2)OC[C@H](Cc2ccc(-c4ccccc4)cc2)[C@H]3O)CCCC1 | – | 23.6 µM (active)
OC(Cc1ccccc1Cl)(Cn1cncn1)C1(Cl)CC1 (stereo not given) | inactive | –
CCOC(=O)C(SP(=S)(OC)OC)c1ccccc1 (stereo not given) | – | 3.97 µM (active)
CC(C=O)Cc1ccc2c(c1)OCO2 (stereo not given) | inactive | –
Nc1c(Oc2ccccc2)cc(O)c2c1C(=O)c1ccccc1C2=O | inactive | –
Oc1c(Br)cc(Br)cc1Br | – | 32.9 µM (active)
CN(C)C(=S)S | inactive | –

Compound | outcome | AC50
O=[N+]([O-])c1cccc2ccccc12 | inactive | –
CCOC(=O)CC(=O)CCl | inactive | –
Cc1ccccc1OP(=O)(Oc1ccccc1C)Oc1ccccc1C | – | 10.2 µM (active)
COCC(=O)N(c1c(C)cccc1C)[C@H](C)C(=O)OC | inactive | –
CC(C)(C)c1ccccc1O | inactive | –
CC(C)N(C(=O)CCl)c1ccccc1 | – | 20 µM (active)
Cc1cc(Cl)ccc1OC(C)C(=O)O (stereo not given) | inactive | –
Oc1cccc(-c2ccccc2)c1 | – | 30.6 µM (active)
CC(C)O.CC(C)O.OCCN(CCO)CCO.OCCN(CCO)CCO.[Ti] | inactive | –
CCOP(=S)(OCC)OP(=S)(OCC)OCC | – | 26.5 µM (active)
O=C(N[C@H]1CN2CCC1CC2)c1ccc2c(c1)OCCO2 | inactive | –
Cc1cc(C)cc(C)c1 | inactive | –
Nc1ccc(N)cc1 | inactive | –
Oc1cc(Cl)c(Cl)cc1Cl | – | 33.3 µM (active)
CCN(CC)C(=O)C(Cl)=C(C)OP(=O)(OC)OC | inactive | –
O=C(O)COc1cc(Cl)c(Cl)cc1Cl | inactive | –
OC(Cc1ccccc1Cl)(Cn1[nH]cnc1=S)C1(Cl)CC1 (stereo not given) | inactive | –
CCOC(=O)CCN(SN(C)C(=O)Oc1cccc2c1OC(C)(C)C2)C(C)C | – | 27.1 µM (active)
O=C1C=CC(=O)c2ccccc21 | – | 3.04 µM (active)
OCCN(CCO)CCO | inactive | –
